This note sets out measurements from ChEMBL document CHEMBL1157539, “Thousands of chemical starting points for antimalarial lead identification” (Nature, 2010).

For this assay, the system named is Plasmodium falciparum. The experiment in a line: GSK_TCMDC: Inhibition of Plasmodium falciparum 3D7 in whole red blood cells, using parasite LDH activity as an index of growth. Test compounds present at 2uM. Type of assay: functional.
The term Inhibition denotes the change of the read-out against control, counted positive when it falls. `Cc1cc(C(=O)NCc2ccc(-c3c(C)noc3C)cc2)n(-c2ccccc2)n1` returned an Inhibition of 92%.
For `Cc1c(Cc2ccccc2Br)cnc2nc(N)nc(N)c12.Cl` the value was 88%.
Under `COC(=O)c1ccc(CC(C)NCC(O)c2ccc(C(O)CNC(C)Cc3ccc(C(=O)OC)cc3)cc2)cc1.O` (stereo unspecified) stands 88%; under `CC(C)C[C@H](NC(=O)c1cc(-c2ccc(F)cc2)no1)C(=O)O.CC(C)C[C@H](NC(=O)c1conc1-c1ccc(F)cc1)C(=O)O`, 82%; under `CC(C)C[C@H](NC(=O)c1ccc(OCCN2CCOCC2)cc1)C(=O)N[C@H](/C=N/NC(=O)OC(C)(C)C)CCc1ccccc1`, 96%.
For `Cc1ccc(Nc2nccc(N(C)c3ccc4c(c3)nc(NC(=O)Cc3ccc(Cl)c(Cl)c3)n4C)n2)cc1S(N)(=O)=O.O=C(O)C(F)(F)F` the value was 94%; for `CN1CCCc2ccc(NC(=O)C=Cc3ccc(-c4ccc(F)cc4F)o3)cc2C1.O=C(O)C(F)(F)F`, 98%.
With `COc1ccc(CN2C(=S)N(Cc3ccccc3)C(=O)C2CC(=O)Nc2ccccc2)cc1OC` (stereo unspecified), the Inhibition is recorded as 96%.
Under `O=c1cc(NCCCCNCc2cccc(C(F)(F)F)c2)[nH]c2ccccc12` stands 94%.
`O=C(O)C(F)(F)F.O=C(c1cccs1)N(Cc1cccc(-c2ccc(CNCCc3ccccc3)cc2)c1)C1CCN(Cc2ccccc2)CC1` showed an Inhibition of 95%.
For `CC1CN(c2cc(=O)n(Cc3cccc(NC(=O)Nc4ccc(-c5ccccc5)cc4)c3)cn2)CC(C)N1.O=C(O)C(F)(F)F` (stereo unspecified) the value was 100%.
For `O=C(O)C(F)(F)F.Oc1ccc(CCNc2nc(NCCCOc3ccccc3-c3cccnc3)nc(N3CCNCC3)n2)cc1` the value was 92%; for `CC(Sc1nnc(-c2cccs2)[nH]1)C(=O)c1c[nH]c2ccccc12` (stereo unspecified), 94%.
For `O=C(/C=C/c1ccc(Cl)c(Cl)c1)NCCCCCCN1CCN(C(=O)Nc2cc(F)cc(F)c2)CC1` the value was 86%.
In the case of `COc1ccc(-c2nc(NC(=O)Cc3cccc(OC)c3)sc2C)cc1`, the Inhibition is on record as 100%.
`Cn1cnc2c(Nc3ccncc3)nc(-c3ccc4c(c3)OCO4)nc21.O=C(O)C(F)(F)F` had an Inhibition of 96%.
For `O=C(c1cc(-c2ccco2)n[nH]1)N1CCN(S(=O)(=O)c2ccc(Br)cc2)CC1` the value was 95%; for `O=C(N[C@@H](Cc1ccccc1)CN1CCC(Oc2ccc(F)cc2)CC1)c1ccc(OCCCN2CCCCC2)cc1.O=C(O)C(F)(F)F`, 100%.
Under `COc1cccc2c(NN=Cc3ccccc3F)ccnc12` stands 96%.
For `Cc1ccc(C(=O)Nc2ccc(-c3nc4ccccc4[nH]3)cc2)cc1S(=O)(=O)N1CCOCC1` the value was 90%; for `Cc1cc(NCCC(=O)Nc2ccccc2)nc(NCCc2ccccc2)n1.O=C(O)C(F)(F)F`, 99%.
`COc1cc(Cc2cnc(N)nc2N)ccc1OCc1cccc(Oc2ccccc2)c1` showed an Inhibition of 84%.
Under `O=C(Nc1ccc(N2CCN(c3ncccc3C(F)(F)F)CC2)nc1)c1cccs1` stands 83%; under `CCn1c(-c2ccccc2)cc2nnc3ccccc3c21`, 92%; under `COc1cc(OCCCN(C)Cc2ccc(OC)c(OC)c2)ccc1NC(=O)c1cccc2c(O)c3cccc(F)c3nc12`, 94%.
For `Fc1cccc(COc2ccc(Nc3ncnc4sc(C#CCNC5CCC5)cc34)cc2Cl)c1` the value was 100%; for `Brc1ccc(Nc2ccnc3cc(-c4nccs4)ccc23)cc1Oc1ccnc2cc(-c3nccs3)ccc12`, 91%.
Under `Cc1[nH]c(C)c(-c2ccc(OCc3cc(F)cc(F)c3)nc2)c(=O)c1Br` stands 98%.
Consider `CC(C)CCCC(C)(C)NC[C@@H](O)[C@H](Cc1ccccc1)NC(=O)c1cc(NC(C)C)cc(N2CCCCS2(=O)=O)c1F.O=CO`, for which the Inhibition came to 98%.
Under `COc1ccc2c(-c3ccccc3)noc2c1` stands 98%.
Consider `CN1CCN(CC(=O)Nc2cccc(-c3ccc(-c4nc5cc(F)ccc5[nH]4)cc3)c2)CC1`, for which the Inhibition was found to be 100%.
Under `COc1ccc2nccc([C@@H](O)CN3CCC(NCc4ccc5c(c4)NC(=O)CS5)CC3)c2n1.O=C(O)C(=O)O` stands 100%; under `Cc1cccc2nc(-c3cccc(-c4cccc(NC(=O)Cc5c[nH]cn5)c4)c3)[nH]c12`, 100%; under `O=C(/C=C/c1ccc(Cl)c(Cl)c1)NCCCCCN1CCC(NC(=O)Nc2cccc(Cl)c2)CC1`, 100%.
Under `NCCCN(Cc1ccc(Cl)c(Cl)c1)C(=O)Nc1ccc(Cl)c(Cl)c1` stands 93%; under `O=C(CCc1c[nH]cn1)Nc1cccc(-c2ccc(-c3nc4cc(F)ccc4[nH]3)cc2)c1`, 100%.
